From PubChem BioAssay
Active and inactive are the calls of the source.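 How the source made its calls: active means RAM network inhibition above 8.4% in each of two replicates, 3 SD over the compound average; inconclusive means above 8.4% inhibition in only one replicate; inactive means 8.4% inhibition or less in each replicate.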

Test: RAM signaling pathway blockade in yeast – S. cerevisiae, Pdr1DBD-CYC8 efflux-inhibited sensitized strain, primary screen (AID 1298);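 further: 0% = DMSO untreated cells without growth and 100% = 10 µM 1-NA-PP1 full growth; higher means more yeast growth rescued from 5-FOA killing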
Details: S. cerevisiae cbk1-as DSE1-URA3 strain, 5-FOA growth OD615, 2 d; at 50 µM; active compounds read high

Compound	RAM network inhibition
OC12CCCCC1C(c1ccccc1)NCC2 (stereo not given)	3.17% (inactive)
c1ccc2sc(C3CCCNC3)nc2c1 (stereo not given)	0.56% (inactive)
O=c1cccc2n1CC1CC2CN(c2ncnc3c2cnn3-c2ccccc2)C1 (stereo not given)	1.58% (inactive)
Nc1ccc(S(=O)(=O)N2CC3CC(C2)c2cccc(=O)n2C3)cc1 (stereo not given)	0.37% (inactive)
CC12CN3CC(C)(CN(C1)C3c1ccco1)C2=O (stereo not given)	2.07% (inactive)
CC1=CC(=C2C(=O)NC(=O)NC2=O)C=C(C(F)(F)F)N1C(C)C	0.05% (inactive)
O=C(CN1CC(c2ccccc2)CC1=O)Nc1ccc(F)cc1 (stereo not given)	0.85% (inactive)
CCCCCP(=O)(O)c1ccccc1	2.16% (inactive)
CCOC(=O)C1CCN(/C=C2/C(=O)NC(=O)N(c3ccc(OCC)cc3)C2=O)CC1	1.16% (inactive)
c1cncc(C2CCCCN2Cc2ccc3c(c2)OCO3)c1 (stereo not given)	4.3% (inactive)
CC1(C)CN=C(Nc2ccc(F)c(F)c2)S1	6.13% (inactive)
CCCCCCOc1ccc(CN2CCN(CCO)CC2)cc1	-1.21% (inactive)
COc1cc(CN2CC3CC(C2)c2cccc(=O)n2C3)cc(OC)c1OC (stereo not given)	0.85% (inactive)
O=C(c1ccc2c(c1)OCO2)N1CCC2(CC1)OCCO2	-1.11% (inactive)
CN1CSC(=S)N(C)C1	-1.87% (inactive)
O=C1CC(N2CC=C(c3ccccc3)CC2)C(=O)N1c1ccc(F)cc1 (stereo not given)	5.39% (inactive)
Cc1ccc2occ(CN3CC4CC(C3)c3cccc(=O)n3C4)c(=O)c2c1 (stereo not given)	1.61% (inactive)
Cn1c(O)c(C=Nc2ccc(Cl)cc2)c(=O)n(C)c1=O	4.04% (inactive)
O=c1c2ccccc2nc(-c2ccco2)n1-c1ccncc1	-0.06% (inactive)
CC1(C)C(c2ccccc2)=NC(c2cccnc2)=[N+]1[O-]	-0.36% (inactive)

Compound	RAM network inhibition
COc1cccc(OCC(=O)N2CCN(C)CC2)c1	0.31% (inactive)
Cc1ccc2c(c1)C1CN(C)CCC1N2C(=O)c1ccco1 (stereo not given)	2.85% (inactive)
C=Cn1ccnc1P(=S)(c1c(C)nn(-c2ccccc2)c1C)c1nccn1C=C	5.43% (inactive)
O=C(NC1(C(F)(F)F)Oc2ccccc2O1)N1CCC2(CC1)OCCO2	0.45% (inactive)
NC(=O)CN1CC(c2ccccc2)CC1=O (stereo not given)	4.63% (inactive)
O=c1cccc2n1CC1CC2CN(Cc2ccc3c(c2)OCO3)C1 (stereo not given)	-0.2% (inactive)
O=C(Nc1ccccc1OC(=O)N1CCCCC1)N1CCCCC1	3.27% (inactive)
COC(=O)c1ccc(CN2CCN(Cc3ccccc3)CC2)cc1	1.37% (inactive)
Cc1cc(OCC(=O)OC(C)(C)C)c2c3c(c(=O)oc2c1)CCC3	5.46% (inactive)
O=C(CN1CCOCC1)c1ccc2cc[nH]c2c1	1.57% (inactive)
CN1CC=C(c2c[nH]c3ccccc23)CC1	-1.66% (inactive)
C=Cn1ccnc1P(=S)(c1ccn(C)c1)c1nccn1C=C	1.45% (inactive)
C=Cn1ccnc1P(=S)(c1cc(N(CC)CC)ns1)c1nccn1C=C	2.27% (inactive)
CC(C)NS(=O)(=O)c1ccc(OCC(=O)N2CCN(C)CC2)cc1	3.6% (inactive)
CCOC(=O)C1SC2(C(F)(F)C(F)F)CC1(O)c1c(c(OC)c3occc3c1OC)O2 (stereo not given)	6.2% (inactive)
COc1cc2c(cc1OC)-c1c(OC)c(OC)cc3c1C(C2)N(C)CC3 (stereo not given)	6.23% (inactive)
C=Cn1ccnc1P(=S)(c1nccn1C=C)C1CCCCC1	3.48% (inactive)
CN1C(=O)C(Cc2cccs2)C(=O)N(C)C1=O	4.94% (inactive)
CN(C)C(=O)Oc1ccc(C(=O)c2ccccc2)cc1	0.92% (inactive)
O/N=C/c1c[nH]c2ccccc12	3.59% (inactive)
